Methyltransferases: Primary Screen for Target Class Profiling of Small Molecule Inhibitors of Methyltransferases | calls only at 40 µM | AID 1745853, 2022 | purified enzyme, MTase-Glo SAH luminescence; active compounds read low | 25,000 compounds, 3.9% hits; call rule not given here
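Each enzyme was assayed with SAM and its substrate. SAH formation detected by MTase-Glo luminescence; single-point 40 uM screen[…].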
Calls only; ! = not active in a repeat. The full list was thinned out, with hits kept by preference.

O=C(O)/C=C/c1ccc(O)c(O[C@@H]2O[C@H](CO)[C@@H](O)[C@H](O)[C@H]2O)c1 was read as Methyltransferases inactive.
Screening O=S(=O)(c1ccc(F)cc1)N1CCC(c2noc(C3CC3)n2)C1 (stereo not drawn) returned Methyltransferases inactive.
For O=C(c1ccccc1)c1ccc2nc(NC(=O)c3csc(C4CCN(c5ncnc6ccsc56)CC4)n3)[nH]c2c1 the results were Methyltransferases active.
For O=C(O)CC(CCc1ccccc1)OC1OC(CO)C(O)C(O)C1O (stereo not drawn) the results were Methyltransferases active.
For O=C(O)/C=C/c1ccc(-c2ccc(O)c(C34CC5CC(CC(C5)C3)C4)c2)cc1 the results were Methyltransferases active.
CN(C)c1nc(NC2CCC(NCCc3ccc(Br)cc3OC(F)(F)F)CC2)nc2ccccc12 (stereo not drawn) was read as Methyltransferases active.
Cc1ccc(Cn2c(=O)c3ccccc3n3c(=O)n(CC(=O)NCc4ccccc4)nc23)cc1 was read as Methyltransferases inactive.
`CC(C)N(CCCNC(=O)Nc1ccc(C(C)(C)C)cc1)C[C@H]1O[C@@H](n2ccc3c(N)ncnc32)[C@H](O)[C@@H]1O` gave Methyltransferases active!.
CC(=O)OC(C)C(C)(O)C(=O)O[C@@H]1CC[C@]2(C)CC(=O)C(=C(C)C)C[C@H]2[C@]1(C)OC(C)=O (stereo partly drawn) was read as Methyltransferases inactive.
`Cn1ncc2c(C(=O)NC3CCCCCC3)cc(C(C)(C)C)nc21` gave Methyltransferases inactive.
Screening COc1cc(N2CCC(N)CC2)ccc1Nc1ncc(Cl)c(-c2c[nH]c3ccccc23)n1 returned Methyltransferases active.
For CCc1nncn1C1CCN(C(=O)c2cc(-c3cccs3)[nH]n2)C1 (stereo not drawn) the results were Methyltransferases inactive.
`CC(=O)N1CCN(Cc2nnc(C(=O)N3CCC[C@@H]3c3cccc(F)c3)n2-c2ccccc2)CC1` gave Methyltransferases inactive.
For CN1C(=O)c2cc(C(=O)NCc3ccccc3)nn2CC1(C)C(=O)NC1CCCCC1 (stereo not drawn) the results were Methyltransferases inactive.
CCCn1c(=O)c2ccc(C(=O)NC3CCCC3)cc2n2c(=O)n(Cc3c(F)cccc3Cl)nc12 was read as Methyltransferases inactive.
Screening N#C/C(=C\c1ccc(O)c(O)c1)C(=O)Nc1ccccc1 returned Methyltransferases inactive.
`CCN(CC)CCOc1ccc(Nc2ncc3cc(-c4c(Cl)cccc4Cl)c(=O)n(C)c3n2)cc1` gave Methyltransferases active.
Cc1cc(O)c(-c2ccc([C@@H](C)CN(C)C)cc2)c2c1[nH]c(=O)c1sccc12 was read as Methyltransferases active.
`Cc1cc2c(cc3n2CC(C)(C(=O)NC2CCCCC2)N(CCc2ccccc2)C3=O)o1` (stereo not drawn) gave Methyltransferases inactive.
`CN1C(=O)c2cc3ccccc3n2CC1(C)C(=O)NCC(=O)NCCc1ccco1` (stereo not drawn) gave Methyltransferases inactive.
NC(=O)CN1C(=O)[C@@H]2CN(C(=O)c3cccs3)CCN2C1=O was read as Methyltransferases inactive.
For CC1(C)CC2C=C(C(=O)O)C3COC(=O)C(O)(CO)C23C1 (stereo not drawn) the results were Methyltransferases inactive.
CCCNC(=O)NCCc1ncc(C)n1CC1CC1 was read as Methyltransferases inactive.
`COC(=O)c1ccc(OC)cc1O[C@@H]1O[C@H](CO[C@@H]2OC[C@@H](O)[C@H](O)[C@H]2O)[C@@H](O)[C@H](O)[C@H]1O` gave Methyltransferases inactive.
Screening O=C(NC1CCN(Cc2ccccc2)CC1)C1CCCN(c2cnc3nccnc3c2)C1 (stereo not drawn) returned Methyltransferases inactive.
Screening CCCNC(=O)N(C1CCOCC1)C1CCN(C(=O)CCC(=O)c2ccc(F)cc2)CC1 returned Methyltransferases inactive.
`Cc1nc([C@@H]2CN(C(=O)c3ccc(Cn4ccnc4)o3)C[C@H]2C(N)=O)n[nH]1` gave Methyltransferases inactive.
Screening CCOC(=O)c1cc2n(n1)CC(C)(C(=O)NCCCOC)N(c1ccccc1C)C2=O (stereo not drawn) returned Methyltransferases inactive.
Screening OCC1(CC2CC2)CCCN(Cc2ccc(C(F)(F)F)nc2)C1 (stereo not drawn) returned Methyltransferases inactive.
For CC(=O)O[C@@H]1[C@@H](O)[C@H](C)O[C@@H](O[C@H]2[C@@H]3C=CO[C@@H](O[C@@H]4O[C@H](CO)[C@@H](O)[C@H](O)[C@H]4O)[C@@H]3[C@@]3(CO)O[C@@H]23)[C@@H]1OC(=O)/C=C/c1ccccc1 the results were Methyltransferases inactive.
COc1cc2ncnc(N3CCC(Oc4cnc5ccccc5n4)C3)c2cc1OC (stereo not drawn) was read as Methyltransferases inactive.
COCc1nc(NCCCN2CCOCC2)cc(C2CC(N)C2)n1 (stereo not drawn) was read as Methyltransferases inactive.
Screening Cc1ccccc1NC(=O)N1Cc2c(sc3c2CCCC3)-n2cccc2C1c1cc(F)cc(F)c1 (stereo not drawn) returned Methyltransferases inactive.
For Cc1[nH]nc2c1C(c1c(F)cccc1F)C(C#N)=C(N)O2 (stereo not drawn) the results were Methyltransferases inactive.
c1ccc(Cn2c(-c3ccc(OCC(C4CCNCC4)n4c(-c5ccccc5)nc5ccccc54)cc3)nc3ccccc32)cc1 (stereo not drawn) was read as Methyltransferases active.
Screening N#CC(=C(\N)Sc1ccccc1N)/C(C#N)=C(/N)Sc1ccccc1N returned Methyltransferases active.
`Cn1c2ccc(NC(=O)c3ccccc3)cc2c(=O)n2nc(C(=O)O)cc12` gave Methyltransferases inactive.
Screening CC(NC(=O)c1cc2n(n1)CC(C)(C(=O)NC1CCCCC1)N(C)C2=O)c1ccc2c(c1)OCCO2 (stereo not drawn) returned Methyltransferases inactive.
Oc1cc2c(cc1O)C(c1ccccc1)CNCC2 (stereo not drawn) was read as Methyltransferases active.
`OC[C@H]1O[C@@H](OC(CCCCc2ccc(O)cc2)CCc2ccc(O)cc2)[C@H](O[C@@H]2OC[C@](O)(CO)[C@H]2O)[C@@H](O)[C@@H]1O` (stereo partly drawn) gave Methyltransferases inactive.
O=C(c1ccc2c(=O)nc3c(-c4ccc(F)cc4)n[nH]n3c2c1)N1CCN(c2ccccc2)CC1 was read as Methyltransferases inactive.
For COC(=O)C1=CO[C@@H](O[C@@H]2O[C@H](CO)[C@@H](O)[C@H](O)[C@H]2O)[C@@H]2C(CO)=CC[C@H]12 the results were Methyltransferases inactive.
c1cc(-c2n[nH]c(CC3CCNC3)n2)ccn1 (stereo not drawn) was read as Methyltransferases inactive.
Screening CCN(CC)C(=O)[C@@H]1C[C@@H](n2cc(Cn3c(C)nc4ccccc43)nn2)CN1 returned Methyltransferases inactive.
For Cc1cc(N2CCN(Cc3nnc(C4CC(N)C4)n3C)CC2)cc(C)n1 (stereo not drawn) the results were Methyltransferases inactive.
`CC(C)CCn1c(=O)c2ccccc2n2c(=O)n(CC(=O)Nc3ccc(F)cc3F)nc12` gave Methyltransferases inactive.
For COCCCNC(=O)c1cc2n(n1)CC(C)(C(=O)NCc1ccc(C)cc1)N(C)C2=O (stereo not drawn) the results were Methyltransferases inactive.
Cc1c(Cc2ccc3ccccc3n2)c2cc(F)ccc2n1CC(=O)O was read as Methyltransferases inactive.
`CCCn1c(=O)c2ccc(C(=O)NC(C)C)cc2n2c(SCC(N)=O)nnc12` gave Methyltransferases inactive.
